Screens from PubChem.
ALDH1A1 inh: blocks purified human ALDH1A1 activity; 220,000 tested, 7.3% active; Potency, µM (highest dose often 75.3 µM), for inactives: at the highest dose activity, negative = inhibition, actives largely listed as inhibitors; P00352; Purified ALDH1A1, NADH fluorescence, propionaldehyde substrate;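 also: potency is read from the fitted curve at half-maximal effect; plate controls were no enzyme wells and a reference inhibitor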
PNC assembly inh: perinucleolar compartment assembly inhibition; PC3M PTB-GFP, PNC prevalence imaging, 16 h; stronger effect = lower value; activity change (PNC), negative = inhibition, % at 10 µM; 140,000 tested, 3.1% active;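 active = readout at or below -70, meaning at least 70% loss of cells showing the perinucleolar compartment, a nuclear body marking cancer cells; inconclusive = readout between -30 and a set limit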;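 also: plate controls were DMSO wells for no effect and camptothecin positive control wells for full effect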
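Compounds are pinned in duplicate onto adhered PC3M cells stably expressing GFP-tagged PTB and incubated 16 h at 37 C. Cells are then fixed, nuclei stained with Hoechst, and PNC-positive cells counted.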
JMJD2E inh: blocks human JMJD2E demethylase activity | B2RXH2 | JMJD2E catalytic domain, FDH-coupled NADH fluorescence (FDH is formaldehyde dehydrogenase) | 230,000 tested, 1.6% active | Potency, µM (doses to about 57.1 µM), inactives show top-dose activity change, negative = inhibition, actives largely listed as inhibitors;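 also: potency is read from the fitted curve at half-maximal effect; 0% = wells with enzyme and -100% = buffer wells without enzyme; nearly all actives have a fitted effect of over 50% in size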
HPGD inh: blocks human HPGD enzyme activity; 150,000 tested, 4.3% active; Potency, µM, inactives show at the top dose activity change, negative = inhibition, most hits filed as inhibitors; purified HPGD, NADH fluorescence kinetic, PGE2 substrate; P15428; also: potency is read from the fitted curve at half-maximal effect
Target sequence (P15428 whole entry, looked up): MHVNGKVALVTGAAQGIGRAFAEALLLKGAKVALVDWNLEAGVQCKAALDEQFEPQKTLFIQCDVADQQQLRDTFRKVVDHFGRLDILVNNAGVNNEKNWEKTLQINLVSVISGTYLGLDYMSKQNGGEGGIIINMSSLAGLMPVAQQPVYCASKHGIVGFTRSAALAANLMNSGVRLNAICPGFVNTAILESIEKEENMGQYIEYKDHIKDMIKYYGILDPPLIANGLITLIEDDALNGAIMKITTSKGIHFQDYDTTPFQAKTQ
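20 nM HPGD preincubated 15 min at room temperature with compound in 50 mM Tris-HCl pH 8, 0.01% Tween 20. Started with 1 mM NAD+ and 30 uM prostaglandin E2; NADH fluorescence (360/450 nm) read 5 times over 30-s intervals, last minus first.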
The depositor's hits bear a star; [ ] = dose if it differs, or a comment. In the library only some 11% were active in any assay of this set; here they are far more common. Unless noted, calls follow the shape of the dose curve; as a rule, active = well fitted inhibition curve with a large enough effect (not every such curve was filed as active); inconclusive = small, poorly fitted or top-dose-only effect, or another doubt; inactive = no such curve, though single readings can be large or run the other way. Unless noted, % is scaled to controls: 0 for no effect and ±100 for the full control effect.

Screening COc1cccc(Cn2c(=O)cnc3cnc(Nc4ccccc4)nc32)c1 returned ALDH1A1 inh 6%.
`CCOC(=O)N1CCN(C(=O)c2oc(=O)c3ccccc3c2-c2ccc(C)cc2)CC1` gave ALDH1A1 inh 0.014µM*, PNC assembly inh inconclusive, JMJD2E inh -2% and HPGD inh -8%.
O=C(COC(=O)c1c2c(nc3ccccc13)/C(=C/c1ccco1)CC2)NC1CCCC1 was read as ALDH1A1 inh inconclusive, PNC assembly inh 3, JMJD2E inh 25µM* and HPGD inh -25%.
Cc1cc(C(=O)CSc2nnnn2C)c(C)n1Cc1ccco1 was read as ALDH1A1 inh 28µM* and JMJD2E inh 0%.
For COc1ccc(CN(C2CCCC2)S(=O)(=O)c2ccc(-n3cnnn3)cc2)cc1OC the results were ALDH1A1 inh 1.8µM*, PNC assembly inh 1, JMJD2E inh 4% and HPGD inh -12%.
For NCCNC[C@H](O)CO the results were ALDH1A1 inh 0%[13.5 µM] and HPGD inh -9%.
`O=C(O)c1ccccc1NS(=O)(=O)c1ccc(F)c(Cl)c1` gave ALDH1A1 inh 6% and HPGD inh -7%.
`CCOc1ncccc1C(=O)OCC(=O)N1CCc2ccccc21` gave ALDH1A1 inh 7.9µM* and JMJD2E inh 6%.
`COc1ccccc1-n1c(C)nc2cc(C(=O)NCCN3CCOCC3)ccc21` gave ALDH1A1 inh -2% and JMJD2E inh 6%.
For O=C1CC(c2ccco2)CC(O)=C1C=NCCN1CCN(C2CC(=O)N(c3ccccc3)C2=O)CC1 (centres undefined) the results were ALDH1A1 inh inconclusive, PNC assembly inh -100*, JMJD2E inh -1% and HPGD inh -11%.
`CCCCC1=CC2=C(OC(C)=O)C(=O)C(C)(OC(=O)c3ccc(Cl)nc3)C(=O)C2=CO1` (centres undefined) gave ALDH1A1 inh 13%, JMJD2E inh -16% and HPGD inh -7%.
Screening CC1CC(C)CN(C(=O)/C=C/c2ccc([N+](=O)[O-])s2)C1 (centres undefined) returned ALDH1A1 inh 2.8µM* and JMJD2E inh -3%.
O=C(NCCCNC(=O)c1cccs1)c1cccs1 was read as ALDH1A1 inh 7%, PNC assembly inh inconclusive, JMJD2E inh inconclusive and HPGD inh -8%.
For CCCCNC(=O)CNC(=S)N(Cc1ccccc1F)C1CCCCC1 the results were ALDH1A1 inh 22µM* and JMJD2E inh 0%.
`COc1ccc(CN(C(=O)c2nsc(Cl)c2Cl)C(C(=O)NC2CCCC2)c2ccc(C)cc2)cc1` (centres undefined) gave ALDH1A1 inh 13µM*, PNC assembly inh 3, JMJD2E inh 2% and HPGD inh -9%.
Screening CC(CCc1ccc(O)cc1)NCCc1ccc(O)c(O)c1 (centres undefined) returned ALDH1A1 inh 0%, JMJD2E inh inconclusive and HPGD inh -10%.
`C/C(=N\NC(=O)Cc1csc(N2CCOCC2)n1)c1ccccc1` gave ALDH1A1 inh 1%, PNC assembly inh -7, JMJD2E inh 4% and HPGD inh -10%.
O=C(CNC(=S)NC(=O)c1cccs1)c1ccccc1 was read as ALDH1A1 inh 7.9µM*, PNC assembly inh inconclusive, JMJD2E inh 8% and HPGD inh -18%.
`O=C(CNc1cccc(C(F)(F)F)c1)N/N=C/C1CCCCC1` gave ALDH1A1 inh inconclusive, PNC assembly inh -14, JMJD2E inh 13% and HPGD inh -18%.
Screening COc1cccc(C(=O)Nc2ccccc2N2CCOCC2)c1 returned ALDH1A1 inh inconclusive, PNC assembly inh -11, JMJD2E inh 1% and HPGD inh -8%.
COc1cc2[nH]c(=S)n(C3CC3)c(=O)c2cc1OC was read as ALDH1A1 inh 28µM* and JMJD2E inh -22%.
O=C(CN1CCOCC1)Nc1ccc(C2CCCCC2)cc1 was read as ALDH1A1 inh 25µM*, PNC assembly inh 7, JMJD2E inh -2% and HPGD inh 16µM*.
Screening Cn1cnc([N+](=O)[O-])c1N=C(N)N returned ALDH1A1 inh 2% and JMJD2E inh 8%.
`O=C(CCc1ccc(O)c(O)c1)NNC(=S)Nc1ccc(Br)cc1Cl` gave ALDH1A1 inh 25µM* and JMJD2E inh 8%.
Screening O=C1CCC(C(=O)NCc2cccnc2)N1 (centres undefined) returned ALDH1A1 inh 8%, PNC assembly inh -100*, JMJD2E inh -3% and HPGD inh -9%.
CCc1ccc(C2=NNC(=Nc3c(C)n(C)n(-c4ccccc4)c3=O)SC2)cc1 was read as ALDH1A1 inh inconclusive and JMJD2E inh 6%.
